This is a sample that favours compounds with a hit; in the whole collection about 2.1% have one here.
Calpain2 inh: inhibitors of pig calpain II. inhibition, % at 16 µM. 0.37% of 220,000 active. purified calpain II, fluorogenic peptide substrate, 30 min. AID 1236;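 active means inhibition above about 50%, limit read from the data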
Arbovirus anti: blocks arbovirus infection; arbovirus infection cell-based antiviral screen; inhibition, % at 10 µM; 0.37% of 200,000 active; AID 1251; in the data active means inhibition above about 30%
Efa HMGR inh: E. faecalis class II HMG-CoA reductase inhibition. purified E. faecalis HMGR, NADPH absorbance 340 nm kinetic. AID 1066. inhibition, % at 10 µM. 0.41% of 190,000 active;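 active means inhibition above a set limit, the median over all tested compounds plus 3 SD, cut at about 9.5% in these data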;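 further: enzyme runs in reverse so mevalonate oxidation gives rising NADPH absorbance; 0% = complete reaction with DMSO and 100% = background rate lacking mevalonate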
HSV replic up: increases HSV replication in cells; maximum fold increase; HSV replication augmentation in cells, fold increase; 0.005% of 220,000 active; in the data active means maximum fold increase above about 1.5; tested in PC3 cells
ROMK mod: modulators of human ROMK potassium channel; 2% of 130,000 active; B-score at 10 µM; Tet-inducible ROMK, thallium flux fluorescence; actives lie on both sides;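 active means signal ratio slope over the read window, or its plate-corrected B-score, at least 3 SD from the plate mean, either direction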;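 further: B-score of the F/F0 ratio slope over 7 to 12 s after thallium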
Target sequence (P48048 whole entry, looked up): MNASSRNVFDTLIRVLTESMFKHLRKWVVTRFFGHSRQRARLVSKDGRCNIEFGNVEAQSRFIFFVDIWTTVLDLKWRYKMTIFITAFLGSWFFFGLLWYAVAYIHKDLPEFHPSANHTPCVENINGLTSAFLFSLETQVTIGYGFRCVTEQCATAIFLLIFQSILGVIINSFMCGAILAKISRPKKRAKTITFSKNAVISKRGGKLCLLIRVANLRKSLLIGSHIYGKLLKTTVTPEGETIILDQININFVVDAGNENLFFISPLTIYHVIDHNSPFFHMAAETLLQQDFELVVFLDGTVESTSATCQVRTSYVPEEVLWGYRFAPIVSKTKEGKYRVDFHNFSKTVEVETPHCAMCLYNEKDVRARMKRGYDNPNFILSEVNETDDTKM
The depositor's hits bear a star; i = inactive; nt = not tested or not shown.

SMILES	Calpain2 inh	Arbovirus anti	Efa HMGR inh	HSV replic up	ROMK mod
CCn1c(SCC(=O)N2CCCc3ccccc32)nc2cccnc21	9.3	0.7	-5.7	i	3.09*
CCOC(=O)c1nn(-c2ccc(F)cc2)c(=O)c2c(N)scc12	-27.6	1.5	-3.0	i	0.889
O=C(Nc1nc2ccccc2s1)c1ccc(N2CCCCC2)c([N+](=O)[O-])c1	1.2	37.7*	-6.1	i	nt
Cc1ccsc1/C=C1/NC(=O)N(Cc2ccc(F)cc2)C1=O	-8.7	2.6	15.0*	i	0.19
O=C1COc2ccc(C(=O)COC(=O)c3cc(S(=O)(=O)NCc4ccccc4)ccc3O)cc2N1	-18.3	nt	nt	i	nt
Cc1ccc(NC(=O)CSc2nc(NS(=O)(=O)c3ccccc3)cc(=O)[nH]2)cc1	-58.8	-1.9	0.0	i	-0.00864
CN1CCc2nc(SCc3ccc(Cl)cc3)c(C#N)c(-c3cccs3)c2C1	nt	nt	nt	i	-3.38*
CS(=O)(=O)N1CCc2cc(S(=O)(=O)N3CCCCC3)ccc21	3.4	17.4	16.2*	i	-0.245
Cc1nc2ccccn2c1-c1csc(NCc2ccco2)n1	-56.0	9.2	3.5	i	nt
Cc1cccc(NC(=O)Cn2c(=O)n(C)c3ccccc32)c1	-4.5	0.1	11.8*	i	0.176
C/C(N)=C(/C#N)C(=O)CSc1nnc(COc2ccccc2Cl)o1	103.1*	-9.9	-1.7	i	nt
CCN(CC)S(=O)(=O)c1ccc(Cl)c(NC(=O)COc2ccc(OC)cc2)c1	-22.7	6.2	4.5	i	0.0173
CCCOC(=O)C[N+](C)(C)CCOC1CC2CCC1(C)C2(C)C (configuration not stated)	-15.0	nt	nt	i	nt
COC(=O)c1c(NC(=O)c2ccc(C)o2)sc2c1CCCCC2	6.5	4.9	-5.6	i	-1.37
Cc1cc(Br)ccc1SCC(=O)OCC(=O)c1c(N)n(C)c(=O)n(C)c1=O	76.9*	nt	nt	i	nt
Cc1cc2ncn(-c3ncnc4sc5c(c34)CCC(C)C5)c2cc1C (configuration not stated)	66.3*	10.6	-2.3	nt	nt
Cc1cccc(-c2ncc(CN3CCN(CC(C)C)C(CCO)C3)cn2)c1 (configuration not stated)	16.8	0.7	9.6*	i	0.204
CCOC(=O)c1c2c(c(=S)n(-c3ccccc3)c1N)CCC2	51.3*	-0.6	-4.9	i	nt
COc1ccc(NC(=O)CN(C)CC(=O)Nc2cccc(S(=O)(=O)N(C)c3ccccc3)c2)cc1	10.0	4.4	-2.5	i	0.0456
COC(=O)c1ccc(NC(=O)CSC2=NC(=O)C(c3ccccc3)C(=O)N2)cc1 (configuration not stated)	-6.0	3.5	-2.3	i	-0.0469
COc1ccc2[nH]c(=O)c(CN(CCCN(C)C)C(=O)Nc3ccc(F)cc3)cc2c1	-56.1	30.3*	-1.6	i	nt
CN(C(=O)c1coc(=O)c2ccccc12)c1ccc(Br)cc1	17.3	39.5*	1.6	i	0.0113
CC(Nc1ccc(Cl)cc1)C(=O)NN (configuration not stated)	-15.3	nt	nt	i	nt
C=C(C)CNC(=S)N/N=C/c1c(F)cccc1F	57.0*	7.1	-8.1	i	0.166
CC(C)S(=O)(=O)c1nsc2nc(=O)c(/C=C3\C=Nc4ccccc43)c(N)n12	2.8	36.6*	3.3	i	1.65
SMILES	Calpain2 inh	Arbovirus anti	Efa HMGR inh	HSV replic up	ROMK mod
COc1ccc(/C=C(/C(=O)c2ccc(Cl)cc2Cl)n2cncn2)cc1	-36.7	15.7	0.0	i	-1.54
O=C(COC(=O)CCc1ccccc1)Nc1ccccc1OC(F)F	2.5	nt	nt	i	nt
Cn1cc([N+](=O)[O-])c(C(=O)Nc2cc(Oc3cccnc3)cc([N+](=O)[O-])c2)n1	59.2*	-37.3	0.9	i	-0.0938
Cc1[nH][nH]c(=O)c1C(c1c(C)[nH][nH]c1=O)c1cn(Cc2ccc(F)cc2)c2ccccc12	-37.1	2.2	52.6*	i	-4.76*
Cc1nc(S/C(=C/c2ccc(-c3cccc(Cl)c3)o2)C(=O)O)n[nH]1	-42.2	33.4*	-0.2	nt	nt
COc1cc(/C=C2\C(=O)ON=C2c2ccccc2)cc(Cl)c1O	17.1	-14.7	0.9	nt	-15.4*
CCOc1c(Br)cc(CNc2ccc3c(c2)OCCO3)cc1OC	-2.1	-7.5	-3.6	i	3.44
Cc1onc(-c2ccccc2)c1NC(=O)N(CCC#N)Cc1cccs1	-8.9	nt	nt	i	-1.04

From PubChem
